High-throughput results as filed in PubChem BioAssay.
Vif-A3F inh – blocks the Vif interaction with APOBEC3F. HeLa A3F-eYFP + Vif (tagged APOBEC3F with the HIV-1 protein that degrades it), YFP fluorescence increase. Potency, µM (highest dose often 46.1 µM). 390,000 tested, 0.2% active. AID 602313; further: nearly all actives have a fitted effect of over 65% in size
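HeLa cells stably expressing A3F-eYFP plus Vif, plated and incubated overnight at 37 deg C, then exposed to compounds overnight at 37 deg C. Blocked degradation read as raised yellow fluorescence (Ex 488/Em 500-530).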
TRPML1 ag – human mucolipin-1 channel agonism | Q9GZU1 | TRPML1-expressing cells, Ca2+ dye fluorescence, FDSS | activation, % (no concentration beside the values) | 410,000 tested, 0.12% active | AID 624414; in the data active means activation above about 50%; inconclusive means mostly about 30% to 49%
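Calcium fluorescence on an FDSS kinetic reader gave the read-out. Tet-induced TRPML1-DL cells were plated overnight, dye-loaded (Ca8 with quencher, 45-90 min, room temperature, dark), then read 110 s after compound addition, and again 110 s after 4uM final 54-4 (EC80).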
Vif-APOBEC3G blk – blocks the Vif interaction with human APOBEC3G. HeLa A3G-eYFP + Vif (tagged APOBEC3G with the HIV-1 protein that degrades it), YFP fluorescence, overnight. Potency, µM (series often up to 46.1 µM), most hits filed as inhibitors. 410,000 tested, 0.076% active; further: nearly all actives have a fitted effect of over 60% in size
Target sequence (Q9HC16 whole entry, looked up): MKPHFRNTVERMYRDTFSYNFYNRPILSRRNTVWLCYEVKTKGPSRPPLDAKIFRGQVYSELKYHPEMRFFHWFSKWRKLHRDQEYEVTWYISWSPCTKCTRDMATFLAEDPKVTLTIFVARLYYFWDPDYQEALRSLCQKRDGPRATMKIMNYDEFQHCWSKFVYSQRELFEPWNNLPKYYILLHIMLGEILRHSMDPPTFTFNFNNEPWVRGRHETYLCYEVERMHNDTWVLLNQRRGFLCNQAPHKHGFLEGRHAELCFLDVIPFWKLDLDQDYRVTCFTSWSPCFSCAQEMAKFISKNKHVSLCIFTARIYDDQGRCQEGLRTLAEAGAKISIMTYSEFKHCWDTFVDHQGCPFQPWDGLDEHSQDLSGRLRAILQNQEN
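HeLa cells stably expressing Vif and C-terminally eYFP-tagged A3G, seeded overnight at 37 deg C, then exposed to compound by pintool overnight at 37 deg C. Rise in yellow fluorescence (Ex 488/Em 500-530, Acumen) marks blocked Vif-driven A3G degradation.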
A-T KAP1 phos – potential ataxia-telangiectasia treatments restoring KAP-1 phosphorylation; F2112 A-T fibroblasts, KAP-1 phosphorylation AlphaLISA; neocarzinostatin DNA damage 30 min before lysis; Potency, µM (highest dose often 57.5 µM), hits mostly activators; 320,000 tested, 0.19% active; AID 485349; further: nearly all actives have a fitted effect of over 45% in size
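ATM-like activity read as KAP-1 phosphorylation via AlphaLISA donor/acceptor antibody pairs after lysis and 6 hr at 25C. Cells were ATM-null patient fibroblasts (F2112, hTERT), dosed 60 min, then exposed to the DSB inducer NCS for 30 min.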
TRPML1 inh – inhibitors of human TRPML1 channel; Q9GZU1; 390,000 tested, 0.02% active; activity change, negative = inhibition, % (concentration not given with the values); AID 624415; TRPML1-inducible cells, Ca2+ dye fluorescence, FDSS; active compounds read low; inhibition of EC80 agonist-evoked calcium signal; in the data active means activity change below about -50%; inconclusive means between about -30% and that limit;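 further: stimulus is agonist 54-4 at its EC80 concentration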
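TRPML1-DL cells, Tet-induced overnight (~16 h, 37 °C) at 1,500 cells/well, were loaded with Ca8 no-wash dye plus quencher for 45-90 min at room temperature. Compounds were pinned during FDSS kinetic reading; agonist 54-4 at EC80 (4 uM final) then added.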
A number is an active result; n = inactive; u = inconclusive; x = no result given; [ ] = dose if it differs, or a comment. Shown are actives, neighbours in structure and some others; about 0.54% of the full set was active somewhere. Unless noted, the call rests on the fitted dose curve; in most records, active means well fitted curve in the direction sought with a large enough effect; inconclusive means small, poorly fitted or top-dose-only effect, or another doubt; inactive means no such curve, though single readings can be large; an effect the other way counts as inactive or inconclusive.

SMILES	Vif-A3F inh	TRPML1 ag	Vif-APOBEC3G blk	A-T KAP1 phos	TRPML1 inh
CC(C)(C)n1ncc2c(=O)n(Cc3cccc(-c4cccs4)c3)cnc21	x	n	n	x	n
NC1=NC(=Nc2cccc(S(N)(=O)=O)c2)c2ccccc21	n	n	n	n	n
CCOc1ccc(NC(=O)C(Cc2ccccc2)N2C(=O)c3cccc4cccc(c34)C2=O)cc1 (configuration not stated)	n	61	n	n	n
CC(CNC(=O)c1ccc(Nc2nc3ccccc3n3nnnc23)cc1)c1ccccc1 (configuration not stated)	n	n	n	x	u
COCc1nc2ccccc2n1Cc1ccccc1	n	n	n	n	n
Cc1nnc(N2CCC(C(=O)NCCC(C)C)CC2)c2nn(-c3ccc(Cl)cc3)c(C)c12	n	n	n	x	n
CN(C)S(=O)(=O)c1ccc(S(=O)(=O)N(Cc2ccco2)Cc2ccccc2Cl)cc1	n	64	n	n	n
Cc1ccc(C(=O)/C=C/c2c[nH]c3ccccc23)cc1	n	n	n	n	n
Cc1cccc(NC(=O)/C(C#N)=C/c2ccc(F)cc2)n1	n	n	n	0.71µM	n
Cc1nn(C(C)(C)C)c(OC(=O)C(C)(C)C)c1Sc1ccccc1	n	n	n	x	n
N#CC1=C(N)C2=C(N3CCCCC3)CCCC2C1(C#N)C#N (configuration not stated)	n	n	n	n	n
CSC1=NSC2=NC(=O)/C(=C/c3coc4ccccc4c3=O)C(=N)N12	u	77	u	n	n
Cc1cc(C)c2c(N)c(C(=O)Nc3nccs3)sc2n1	n	n	n	n	n
COc1ccc(C(=O)N=c2sc3c(C)ccc(OC)c3n2C)cc1OC	n	n	n	n	n
O=c1c2ccccc2nc(SCc2ccccc2)n1CC1CCCO1 (configuration not stated)	n	x	n	14µM	x
CCCOc1ccccc1/C=C(\C#N)C(=O)Nc1cccc(C)n1	n	n	n	n	n
CN1C2C=C3C(C#N)=C(N)C(C#N)(C#N)[C@H](c4c(F)cccc4F)[C@H]3C1CC2 (some centres not stated)	n	n	n	n	n
COc1cccc(-c2ccc3c(N)c(C(=O)c4ccc(Br)cc4)sc3n2)c1	7.9µM	n	u	x	n
CCCCN(c1nc2ccccc2nc1Cl)S(=O)(=O)c1ccc(C)cc1	u	n	n	10µM	n
COc1cc(/C=C2\C(=N)N3N=CSC3=NC2=O)cc(Br)c1OC(=O)c1ccco1	22µM	n	u	n	n
CCOC(=O)C1CCN(C(=O)c2cc3cc(Cl)ccc3[nH]2)CC1	n	n	n	7.9µM	n
N#CC1=C(N)C(C#N)(C#N)[C@H](c2c(F)cccc2F)[C@H]2CC3(CC=C12)OCCO3	22µM	n	13µM	x	n
O=[N+]([O-])c1ccc(/C=C/c2ccnc3ccccc23)c([N+](=O)[O-])c1	x	n	n	x	x
Cc1ccnc2c(Cl)cccc12	x	n	n	x	x
COc1cc(Cl)c(C)cc1NC(=O)c1cnc(N2CCOCC2)c2ccccc12	n	u	n	x	n
SMILES	Vif-A3F inh	TRPML1 ag	Vif-APOBEC3G blk	A-T KAP1 phos	TRPML1 inh
CN1C(=O)c2cccc(NCCCCCCN3C(=O)c4ccccc4C3=O)c2C1=O	n	n	n	n	n
C=CCN1C=CC(=C/C=C(/C#N)C(=O)OCC)C=C1	11µM	u	u	n	n
CC(C)(C)OC(=O)N1CCC(c2c(C(=O)N3CCN(C4CCCCC4)CC3)cnn2-c2cccc(Cl)c2)CC1	n	92	n	x	n
CN(C)c1ccc(/C=N/N(CCO)C2=NS(=O)(=O)c3ccccc32)cc1	22µM	n	n	n	n
CCOc1ccccc1CNC(=O)C1CCN(c2nc3ccccc3nc2C(F)(F)F)CC1	n	n	n	x	n
CCN1CCN(C(=O)c2cnn(-c3cccc(Cl)c3)c2C2CCN(C(=O)OC(C)(C)C)CC2)CC1	n	n	n	x	n
CCOC(=O)c1c(S(=O)(=O)N2CCCC(C(=O)Nc3cccc(C#N)c3)C2)c(C)n(C)c1C (configuration not stated)	n	n	n	x	n
CC[N+](C)(C)c1ccc(/C=C/c2ccnc3ccccc23)cc1	x	n	n	x	x
COc1cc(N=Nc2cccc(S(N)(=O)=O)c2)c2ccccc2c1N	25µM	n	u	n	n
ClCc1nc2ccccc2n1Cc1ccccc1	5.6µM	n	u	n	n
NS(=O)(=O)c1ccc(N2N=C(c3ccc(Br)cc3)CC2c2ccc(F)cc2)cc1 (configuration not stated)	n	n	n	40µM	n
C[C@@H]1CN([C@H](C)CO)C(=O)c2c(c3ccccc3n2C)-c2ccccc2CO[C@H]1CN(C)Cc1ccc(Oc2ccccc2)cc1	n	x	n	x	x
CCCN(CCC)C(C)C(=O)NCC1(c2ccccc2)CCCC1 (configuration not stated)	n	107	n	n[11.5 µM]	u
CCCCN1C(=O)c2cccc3cc(O)cc(c23)C1=O	1.3µM	n	n	x	n
O=C(NC(=S)Nc1c(Cl)cc(Cl)cc1Cl)c1ccccc1	4.5µM	n	n	x	n
N#CC(C#N)=C1C=C2C=C(N3CCCCC3)CCC2CC1 (configuration not stated)	u	109	n	n	n
CC(C)(C)C(=O)c1sc2nc(-c3cccs3)cc(C(F)(F)F)c2c1N	2.8µM	n	u	n	n
CCC(=O)N1c2ccccc2CC1C(=O)NCCN1CCN(c2cccc(C(F)(F)F)c2)CC1 (configuration not stated)	n	n	n	x	n
CCN(CC(=O)Nc1ccccc1-c1ccccc1)Cc1nc2ccccc2c(=O)[nH]1	n	n	7.1µM	n	n
CCOC(=O)c1c(-c2ccccc2)cn2ccccc12	n	n	n	n	n
COc1ccc(C2=NN(c3ccc(C(=O)O)cc3)C(c3ccc(OC)c(OC)c3)C2)cc1 (configuration not stated)	n	n	n	28µM	n
Oc1ccc(CNCc2ccc3c(c2)OCO3)c2cccnc12	x	x	x	n	x
CCCN(CCC)CC(O)CN(c1ccccc1)S(=O)(=O)c1ccc(C)cc1 (configuration not stated)	n	n	n	x	n
COc1ccc(C2c3ccc(O)cc3Oc3ncn(CC(C)C)c(=N)c32)cc1 (configuration not stated)	n	n	n	2.8µM	n
CSC1=NSC2=NC(=O)/C(=C\c3cccs3)C(=N)N12	n	n	n	n	n
CCOc1ccccc1NC(=O)C(C)N(c1ccccc1)S(C)(=O)=O (configuration not stated)	n	n	n	x	n
Cc1nc2c(n1C1CCCCC1)C(=O)c1ccccc1C2=O	n	65	n	n	n
Nc1c(C(=O)Nc2nccs2)sc2nc(-c3cccs3)cc(C(F)(F)F)c12	u	n	8.9µM	n	n
CC(C)CCOc1ccc(Oc2nc(N(C)C)nc(N(C)C)n2)nn1	n	n	n	x	n
O=C(Nc1ccc2nn(-c3ccccc3)nc2c1)c1ccc(-c2cccc(Cl)c2)o1	u	n	n	x	n
